Sampled rows, rich in hits. Any-hit rate of the full collection: about 21%.
Pf growth 48h: inhibits P. falciparum growth in the first generation, 48 h. P. falciparum luciferase growth in erythrocytes, 48 h. Potency, µM (doses to about 28.7 µM), inactives show at the top dose activity change, negative = inhibition, hits mostly inhibitors. hit rate 5.9% among 310,000. AID 504832; note: potency is the fitted concentration of half-maximal effect; % is set by controls: 0 for no effect and ±100 for the full control effect
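Luminescence readout; reporter = integrated firefly luciferase in P. falciparum. RBC culture at 2% hematocrit, 0.1% parasitemia final, 37 C/5% CO2; decreased signal taken as growth inhibition.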
Cycloheximide cs: affects cycloheximide protein synthesis inhibition readout, counter-screen; cell reporter, cycloheximide protein synthesis inhibition counterscreen; max response, %; hit rate 12% among 300,000; AID 2314; in the data active = max response mostly above about 13%, no sharp cut-off; inactive = mostly below about 14%; note: read at 38.3 µM for the half of the compounds with a filed dose; 0% is about no effect
AMA1 RON2 block: disrupts binding of P. falciparum AMA1 to RON2 | AlphaScreen AMA1-biotinylated RON2 peptide binding | Potency, µM (highest dose often 58.2 µM), for the others: top-dose activity change, negative = inhibition, actives largely listed as inhibitors | hit rate 0.2% among 360,000;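 note: potency is the fitted concentration of half-maximal effect; 0% = vehicle wells and -100% = peptide control; nearly all actives have a fitted effect of over 45% in size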
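AMA1 (3D7) with his tag at 25 nM final met compounds first, then biotinylated RON2 peptide at 25 nM; detection used donor plus acceptor beads, 10 µg/mL apiece, read by AlphaScreen after 30 min at room temperature.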
HCV inh: inhibitors of hepatitis C virus infection. Huh7.5.1 HCVcc-Cre infection, luciferase reporter, 44 h. Potency, µM (series often up to 41.8 µM), inactives show at the highest dose activity change, negative = inhibition, hits mostly inhibitors. hit rate 3.4% among 340,000; note: potency is the fitted concentration of half-maximal effect; % is set by controls: 0 for no effect and ±100 for the full control effect
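A cell-based infection assay in which seeded cells (1,000 per well) receive test compound after 4 h, are inoculated with HCVcc-Cre at approximately 0.5 moi, and are incubated 44 h before luminescence detection.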
Shiga inhibitor: inhibitors of Shiga toxin in Vero cells; inhibition, % at 38.7 µM; AID 2315; hit rate 9.2% among 290,000; Vero cells, Shiga toxin protein synthesis inhibition reporter; in the data active = inhibition mostly above about 28%, no sharp cut-off; inactive = mostly below about 43%; note: 0% is about no effect
Pf growth 96h: P. falciparum growth inhibition at 96 hour, primary screen for plastid delayed-death inhibitors | P. falciparum luciferase reporter growth, 96 h | Potency, µM (top dose mostly 28.7 µM), inactives show at the highest dose activity change, negative = inhibition, actives largely listed as inhibitors | AID 504834 | hit rate 6.9% among 320,000; note: potency is the fitted concentration of half-maximal effect; % is set by controls: 0 for no effect and ±100 for the full control effect
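Plates of compound plus infected erythrocytes (2% hematocrit, 0.05% parasitemia final) incubate 96 hours, 37 C, 5% CO2. Detection reagent added; reduced luminescence from the parasites' luciferase reporter flags inhibition.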
Starred values were filed as active, the others as inactive; u = inconclusive; x = no result shown; + = active, no number; [ ] = remark or other dose. Unless noted, calls come from the whole dose curve; as a rule, active = well fitted curve in the direction sought with a large enough effect; inconclusive = small, poorly fitted or top-dose-only effect, or another doubt; inactive = no such curve, though single readings can be large; an effect the other way counts as inactive or inconclusive.

SMILES	Pf growth 48h	Cycloheximide cs	AMA1 RON2 block	HCV inh	Shiga inhibitor	Pf growth 96h
N#C/C(=C\c1ccc(Oc2ccc(C(F)(F)F)cc2[N+](=O)[O-])cc1)c1nc2ccccc2[nH]1	u	15.5	78.3%	-12.0%	15.3	74.2%
CS(=O)(=O)c1ccc2nc(NC(=O)CCNC(=O)c3ccccc3Cl)sc2c1	10.4µM*	x	3.2%	-3.6%	x	-104.3%
O=C(CNC(=O)c1ccccc1)OC1CCCCC1	288.8%	34.7*	3.2%	9.5%	56.4*	16.6%
O=C(C1CCN(S(=O)(=O)c2cnc[nH]2)CC1)N1CCN(c2ccc([N+](=O)[O-])cc2)CC1	10.3%	-2.7	-4.8%	17.8%	-5.4	16.5%
O=C(Nc1cccc(Br)c1)c1ccc(CN2CCc3ccccc3C2)cc1	-9.4%	17.4*	6.7%	2.24µM*	18.9	9.28µM*
c1ccc(Cn2nnc3c(NCc4ccc5c(c4)OCO5)nc(C4CC4)nc32)cc1	0.8%	5.7	-7.0%	8.4%	-4.0	x
Cc1cc(=O)n2nc(N3CCC(C(=O)NC4CCCc5ccccc54)CC3)sc2n1 (configuration not stated)	u	-5.8	-9.2%	-5.3%	-17.0	0.586µM*
COc1ccccc1NS(=O)(=O)c1cccc(C(=O)N/N=C(\C)c2ccc(-n3ccnc3)cc2)c1	x	-3.3	51.0%	-14.8%	-25.3	13.1µM*
O=C(N/N=C/c1c(Cl)cccc1Cl)c1cccc(F)c1	32.7%	17.5	17.0%	-6.0%	13.8	9.2%
O=C(CNc1cccc(S(=O)(=O)N2CCOCC2)c1)Nc1ccc(C(F)(F)F)cc1	6.57µM*	x	-0.1%	u	x	7.38µM*
COC(=O)c1ccc(N2C(=O)CC(SCCN)C2=O)cc1 (configuration not stated)	104.2%	42.4*	7.9%	9.8%	53.7*	0.4%
Cc1ccnc(NCc2ccc(Br)cc2)c1	32.8%	38.4*	0.7%	-3.3%	34.6*	0.1%
O=C(Cc1ccc([N+](=O)[O-])cc1)N1CCCCCC1	-7.8%	1.7	-3.0%	-7.5%	-8.6	u
CN(Cc1ccccc1)C(=O)c1ccccc1NC(=O)C1=CSCCO1	-1.4%	0.5	8.2%	-8.0%	-4.7	-0.2%
CCN1C(C)=C(C(=O)OC(C)C)C(c2ccccc2Cl)C(C(=O)O)=C1C(=O)O (configuration not stated)	x	-7.2	x	x	-10.1	x
Cc1ccccc1C(=O)NNC(=O)/C=C\C(=O)O	33.5%	38.4*	147.5%	2.5%	83.1*	0.0%
Nc1ccc(-n2c(N)c(C(=O)NCc3ccc4c(c3)OCO4)c3nc4ccccc4nc32)cc1	x	x	28.1%	2.51µM*	x	x
COC(=O)CNC(=O)c1ccccc1	x	x	-0.9%	7.0%	x	x
O=C(c1ccccc1)c1ccc2ccccc2n1	x	38.9*	21.0%	-13.5%	73.6	23.1%
O=C(O)CCc1nc2cc(C(F)(F)F)ccc2n(Cc2ccccc2)c1=O	-11.7%	2.0	-2.7%	12.3%	-4.0	-12.7%
c1ccc(SCc2cc(-c3ccccc3)no2)cc1	236.6%	38.7*	39.3%	-0.1%	81.7*	312.7%
O=C(CN1C(=O)NC2(CCCC2)C1=O)NNC(=O)c1ccc(F)cc1	-4.8%	x	11.9%	14.8%	x	22.2%
COc1ccc(-c2nnc(SCC(=O)N3CCCC3)o2)cc1OC	x	x	12.1%	1.5%	x	x
COc1ccc(NC(=O)Nc2ccc(F)cc2)c(C)c1	0.0%	18.6	-1.5%	6.1%	50.5	20.8%
COc1cc(C(=O)N2CCCCC2c2cc(C(=O)Nc3ccccc3Cl)no2)cc(OC)c1C (configuration not stated)	x	x	-4.7%	x	x	x
SMILES	Pf growth 48h	Cycloheximide cs	AMA1 RON2 block	HCV inh	Shiga inhibitor	Pf growth 96h
CC/C(=N\NC(=O)c1ccc(Br)cc1)c1ccccc1	-5.7%	20.1	93.6%	-4.2%	14.8	25.6%
CC1Cc2cc(S(=O)(=O)N3CCC(C(=O)NCc4ccco4)CC3)ccc2N1C(=O)C1CCC1 (configuration not stated)	9.28µM*	0.3	-4.1%	u	-2.5	u
CCN1C(=S)SC(=O)C1=C1C=C(C)N(CCOC)C(C)=C1	238.4%	44.2*	x	x	106.7*	u
COCCN1CCN(C(=O)c2ccc3nc(Cc4ccc(OC)c(OC)c4)oc3c2)CC1	-24.1%	10.3	-13.5%	u	14.4	u
CC(=O)CC(=O)NC(=NC1CCCCC1)Nc1nc(C)cc(C)n1	u	-2.2	0.5%	11.2µM*	-5.5	x
CC(=O)NC(Cc1ccccc1)c1ccc2c(c1)OCCCO2 (configuration not stated)	-6.9%	10.9	4.4%	-13.3%	+	-13.6%
CCC(C(=O)Nc1c(C)cccc1C)n1c(-c2cnc(C)cn2)nc2ccccc21 (configuration not stated)	x	x	88.5%	x	x	x
Cc1ccc(S(=O)(=O)N(C)C[C@@H]2Oc3ccc(NC(=O)Nc4cccc5ccccc45)cc3C(=O)N([C@H](C)CO)C[C@H]2C)cc1	x	x	-11.6%	-11.7%	x	x
COc1ccccc1/C=C/C(=O)OCCN1C(=O)c2ccccc2C1=O	18.2%	-0.2	10.9%	-2.4%	-1.6	37.4%
COc1ccc(/C=N/n2c(C)nc3ccccc3c2=O)cc1	48.9%	-1.6	3.3%	13.6%	38.4	66.7%
CN(c1cccc(NC(=O)c2ccc(N(C)S(=O)(=O)c3ccccc3)cc2)c1)S(C)(=O)=O	u	-2.0	14.9%	8.91µM*	5.6	19.0%
O=C(NNC(=O)c1ccccc1OCc1ccccc1Cl)c1csc(N2CCOCC2)n1	u	10.1*	125.0%	10µM*	14.4	u
Cc1ccc(NC(=O)c2ccccc2NS(=O)(=O)c2ccc(Cl)s2)cc1S(=O)(=O)N1CCOCC1	11.7µM*	-2.3	-23.7%	u	9.6	u
CC(C)Oc1ccc(CNC(=O)CCCN2C(=O)C(c3ccccc3)Oc3cccnc32)cc1 (configuration not stated)	-20.1%	-3.9	-5.5%	10.7%	-18.9	-8.1%
C[C@@H]1CN([C@@H](C)CO)C(=O)CCCn2nncc2CO[C@@H]1CN(C)C(=O)c1ccncc1	x	x	0.7%	x	x	x
CC(C)N(Cc1cn[nH]c1-c1ccc(-c2ccccc2)cc1)Cc1nccn1C	u	-1.6	-15.5%	-6.8%	18.3	-27.2%
COC(=O)c1ccc(NC2=C(Cl)C(=O)OC2OC(=O)c2ccccc2)cc1 (configuration not stated)	9.6%	41.7*	3.0%	-1.3%	36.4	51.7%[1.15 µM]

Assay outcomes (PubChem BioAssay)
